Results filed as inconclusive are left out. The source made the active and inactive calls. Unless noted, the call rests on the fitted dose curve; in most records, active means well fitted curve in the direction sought with a large enough effect; inconclusive means small, poorly fitted or top-dose-only effect, or another doubt; inactive means no such curve, though single readings can be large; an effect the other way counts as inactive or inconclusive.
Experiments:
[1] = target: Lysosomal acid glucosylceramidase (Homo sapiens) (UniProt P04062); assay: Glucocerebrosidase-p2 (AID 348; in the data active means potency below about 10 µM; further: potency means the concentration at half of the fitted maximal effect); details: purified GBA, blue fluorogenic substrate, 40 min
Procedure, shortened: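 Normal human glucocerebrosidase (0.2 nM) with blue fluorogenic substrate (80 uM final) in citrate/phosphate pH 5.9 with 10mM sodium taurocholate, 0.01% tween-20; 40 min RT, NaOH/glycine stop; fluorescence Ex 365/Em 440; AC50 from a titration from 0.6 nM upwards.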

[2] = AP1 Signaling Pathway (AID 357; active means well fitted curve in either direction with a large enough effect, not every such curve was filed as active;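 further: ME-180 reporter cells stimulated with EGF at its EC50 level; on the % scale 0 is the no-effect control and ±100 the full control effect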); details: ME-180 AP-1-bla reporter, EGF-induced, beta-lactamase ratio, 5 h; at 7.69 µM (top of the series) unless noted
Procedure, shortened: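 Modulation of EGF-driven AP-1 transcription was assessed with a beta-lactamase reporter in ME-180 cells. Compound and EC50 EGF were co-incubated 5 hours at 37 °C before 2.5-hour CCF4 loading at room temperature and dual-emission reading.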

[3] = target: Cytochrome P450 1A2 (Homo sapiens) (UniProt P05177); assay: p450-cyp1a2 (AID 410; calls by dose curve; further: potency means the concentration at half of the fitted maximal effect;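 on activity change, negative = inhibition: -100% = full effect of reference inhibitor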); details: recombinant CYP1A2, luciferin-ME demethylation, luminescence; series mostly up to 57 µM
Procedure, shortened: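 Luminescent demethylation readout: Luciferin-ME (100uM, equal to Km) turned over by 20nM CYP1A2 for 60 min at room temperature after NADPH regeneration addition, following 10 min compound preincubation. Normalization used 57 uM furafylline as full inhibition.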

[4] = NFAT Signaling Pathway (AID 444; active means well fitted curve in either direction with a large enough effect, not every such curve was filed as active;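 further: carbachol stimulus at about its EC50 of 1 µM final; on the % scale 0 is the no-effect control and ±100 the full control effect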); details: Jurkat NFAT-bla M1, carbachol, beta-lactamase ratio, 5 h; at 7.69 µM (top of the series) unless noted
Procedure, shortened: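 Jurkat cells with NFAT-driven β-lactamase reporter and co-expressed M1 receptor, stimulated with carbachol (final 1 uM, ~EC50), compound titration, 5 h at 37 °C. CCF4 loaded 1 h at RT; 460/530 nm ratio gave %activity and AC50.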

[5] = Stat Signaling Pathway (AID 446; active means well fitted curve in either direction with a large enough effect, not every such curve was filed as active;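 further: ME-180 cervical cancer cells given 40 pM IL-6 alongside compound; SIE-controlled beta-lactamase reporter measured as 460/530 nm FRET emission ratio; on the % scale 0 is the no-effect control and ±100 the full control effect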); details: ME-180 (cervical carcinoma) SIE beta-lactamase reporter, IL-6 stimulated, 5 h; at 7.69 µM (top of the series) unless noted
Procedure, shortened: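 Normalization used AC90 stimulation (300 pM IL-6) and AC90 inhibition (125 nM pan-JAK inhibitor at 40 pM IL-6). The underlying signal is SIE-driven beta-lactamase in ME-180 cells after 5 h IL-6 exposure with compound.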

[6] = target: Glucocorticoid receptor (Homo sapiens) (UniProt P04150); assay: GR-GFP Redistribution (AID 450;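 active means compounds whose dose series gives a full or clear partial fitted curve of increased nuclear translocation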; further: potency means the concentration at half of the fitted maximal effect); details: U2OS GR-GFP nuclear translocation, laser cytometry, 2 h
[7] = target: Glucocorticoid receptor (Homo sapiens) (UniProt P04150); assay: GR-EFC Redistribution (AID 451; calls by dose curve; further: potency means the concentration at half of the fitted maximal effect); details: CHO-K1 GR-EFC translocation, beta-gal luminescence, 2 h
Procedure, shortened: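 CHO-K1 cells expressing nuclear EA and GR-ED fragments of b-gal; compounds titrated up to 46 uM final, 2 h at 37 C. GR nuclear translocation read as complemented b-gal luminescence after 1 h RT detection.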

[8] = target: Mitogen-activated protein kinase 10 (Mus musculus) (UniProt Q61831); assay: JNK3 AlphaScreen Assay (AID 530; active means well fitted curve in either direction with a large enough effect, not every such curve was filed as active;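 further: kinase came from lysate of stimulated human HepG2 cells; signal reports phosphorylation of biotinylated GST-cJun 1-79 at Ser73 with 10 µM ATP; on the % scale 0 is the no-effect control and ±100 the full control effect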); details: JNK3 lysate, c-Jun phosphorylation; series mostly up to 57.1 µM
Procedure, shortened: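 Activity was read by AlphaScreen after JNK3-containing HepG2 lysate (cytokine pre-activated) phosphorylated biotinylated GST-cJun with 10 uM ATP at room temperature. Phospho-Ser73 cJun antibody with Protein-A acceptor beads provided detection.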

[9] = target: 3',5'-cyclic-AMP phosphodiesterase 4B (Homo sapiens) (UniProt Q07343); assay: qHTS Assay for Inhibitors of PDE-IV (AID 607; active means well fitted activation curve with a large enough effect in the main read-out, with a control signal flat, not every such curve was filed as active; further: % of control where 0% means no effect); details: HEK293 ACTOne CNG channel cells, membrane potential fluorescence; series mostly up to 22.9 µM
Procedure, shortened: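 HEK293 ACTOne cells with CNG channel (1000/well), endogenous PDE4; membrane potential dye, compounds up to 22.9 uM final. Fluorescence Ex 535/Em 590; RO 20-1724 (100 uM final) as reference.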

[10] = qHTS Assay for Lipid Storage Modulators (AID 1519; calls by dose curve); details: Drosophila S3 cells, BODIPY lipid droplet/cell ratio, laser cytometry, cells loaded with oleic acid; for activity change, negative = inhibition: at 57.5 µM (top of the series)
Procedure, shortened: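 Cells seeded at 5,000 per well were treated with compounds over a concentration series and loaded with oleic acid (400 uM, as added). Lipid droplet fluorescence (488 nm excitation, 500-530 nm channel) was read by laser-scanning cytometry and normalized to 20 uM Triacsin C.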

[11] = target: Dual specificity protein kinase CLK4 (Homo sapiens) (UniProt Q9HAZ1); assay: qHTS Assay for Inhibitors of CDC-like Kinase 4 (Kinase-Glo Assay) (AID 1770); details: recombinant Clk4, Kinase-Glo ATP depletion luminescence; series mostly up to 66.7 µM; further: on the % scale 0 is the no-effect control and ±100 the full control effect; nearly all actives have a fitted effect of over 65% in size
Procedure, shortened: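 Substrate mix (RS peptide 100 uM, ATP 1 uM) dispensed, compound pinned in, then Clk4 added to 25 nM final. Incubated 4.5 h at RT; Kinase-Glo reagent added, luminescence read after 5 min.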

[12] = target: Dual specificity protein kinase CLK4 (Homo sapiens) (UniProt Q9HAZ1); assay: qHTS Assay for Inhibitors of CDC-like Kinase 4 (ADP-Glo Assay) (AID 1771); details: recombinant CLK4, ADP-Glo luminescence; series mostly up to 80 µM; further: on the % scale 0 is the no-effect control and ±100 the full control effect; nearly all actives have a fitted effect of over 70% in size
Procedure, shortened: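 ADP production was read by ADP-Glo luminescence after residual ATP depletion, following 1 h room-temperature reaction of 25 nM Clk4, 1 uM ATP and 100 uM RS peptide with MgCl2, EGTA, DTT and Triton X-100.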

[13] = target: Dual specificity protein kinase CLK4 (Homo sapiens) (UniProt Q9HAZ1); assay: qHTS Assay for Inhibitors of CDC-like Kinase 4 (ADP-FP Assay) (AID 1795); details: Transcreener ADP fluorescence polarization; series mostly up to 50 µM;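 further: recombinant human CLK4 phosphorylating RS repeat peptide at 1 µM ATP; on the % scale 0 is the no-effect control and ±100 the full control effect; nearly all actives have a fitted effect of over 60% in size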
Procedure, shortened: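 Clk4 6.25 nM; RS peptide 100 uM; ATP 1 uM; 25 mM Tris pH 7.5, 10 mM MgCl2; 1 h reaction. ADP detected via antibody/orange tracer FP displacement; TG003 positive control.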

[14] = target: Ubiquitin carboxyl-terminal hydrolase 1 (Homo sapiens) (UniProt O94782); assay: Inhibitors of USP1/UAF1: Pilot qHTS (AID 504865); details: purified USP1/UAF1, Ub-rhodamine cleavage fluorescence; series mostly up to 54.9 µM;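 further: rhodamine fluorescence freed from ubiquitin-rhodamine substrate followed over time; top concentration of the series differs between compounds; on the % scale 0 is the no-effect control and ±100 the full control effect; nearly all actives have a fitted effect of over 35% in size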
Procedure, shortened: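 In 50mM HEPES pH 7.8 containing 0.5mM EDTA, 1mM TCEP, 0.1 mg/ml BSA and 0.01% Tween-20, 1nM USP1/UAF1 is exposed to compound for 15 min, then Ub-Rho (150nM final) is added and fluorescence is read over time.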

[15] = target: Cytochrome P450 3A4 (Homo sapiens) (UniProt P08684); assay: qHTS Assay for Activators of Cytochrome P450 3A4 (AID 885); details: recombinant CYP3A4, Luciferin-PPXE luminescence, 60 min; series mostly up to 57.1 µM; further: nearly all actives have a fitted effect of over 65% in size
Procedure, shortened: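 Human CYP3A4 dealkylates Luciferin-PPXE to luciferin, which luciferase detection converts to light. Substrate was at its KM (25uM), buffer 200mM KPO4, reaction 60 min at RT.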

[16] = Confirmation and Secondary Assay for Modulators of Hemoglobin Beta Chain Splicing at IVS2 705 locus (AID 930); details: HeLa EGFP-705 splicing reporter, GFP fluorescence, 48 h; series mostly up to 38.3 µM;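 further: HeLa cells stably expressing the EGFP-705 splicing reporter; GFP fluorescence per well restored by corrected splicing of the IVS2-705 intron in EGFP; % of control where 0% means no effect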
Procedure, shortened: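 HeLa IVS2-705 EGFP reporter cells, 500/well, compound 2 d at 37C; correct splicing yields fluorescent EGFP. Control: 500 nM antisense PNA. Read-out: total peak GFP intensity.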

[17] = target: Cytochrome P450 3A4 (Homo sapiens) (UniProt P08684); assay: qHTS Assay for Inhibitors and Substrates of Cytochrome P450 3A4 (AID 884); details: recombinant CYP3A4, Luciferin-PPXE luminescence; series mostly up to 57.1 µM; further: nearly all actives have a fitted effect of over 50% in size; further: potency means the concentration at half of the fitted maximal effect
Procedure, shortened: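 Luminescent readout of luciferin produced by CYP3A4 (20 nM) dealkylation of Luciferin-PPXE, 25 uM (its KM). NADPH-driven reaction ran 60 min at RT after 10 min compound preincubation; data scaled to 57 uM ketoconazole as 100% inhibition.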

[18] = Confirmation and Secondary Assay for Modulators of Hemoglobin Beta Chain Splicing at IVS2 654 locus (AID 910); details: HeLa EGFP-654 splicing reporter, GFP fluorescence, 48 h; series mostly up to 38.3 µM;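 further: HeLa cells stably carrying EGFP split by mutant beta-globin IVS2-654 intron; % of control where 0% means no effect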
Procedure, shortened: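 HeLa cells stably expressing EGFP interrupted by β-globin IVS2-654 intron, seeded overnight in Opti-MEM/2% FCS, then treated 2 days at 37 °C. Restored splicing read as total peak GFP intensity per well by laser scanning cytometry (488 nm excitation, 500–520 nm emission); 500 nM antisense PNA as control.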

[19] = target: Cytochrome P450 2C19 (Homo sapiens) (UniProt P33261); assay: qHTS Assay for Inhibitors and Substrates of Cytochrome P450 2C19 (AID 899); details: recombinant CYP2C19, luciferin-H EGE luminescence; series mostly up to 57.1 µM; further: on the % scale 0 is the no-effect control and ±100 the full control effect; nearly all actives have a fitted effect of over 60% in size
Procedure, shortened: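 5 nM human CYP2C19 with 10uM Luciferin-H EGE (at KM) in 50mM KPO4, compound preincubated 10 min at 37C, then NADPH regeneration for 60 min at 37C. Luciferin read by luminescence after detection reagent; normalized to 57uM ketoconazole as full inhibition.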

[20] = measured here: cell count channel max response
[21] = measured here: lipid channel max response

Sequence of 3',5'-cyclic-AMP phosphodiesterase 4B (Homo sapiens) (Q07343 whole entry, looked up): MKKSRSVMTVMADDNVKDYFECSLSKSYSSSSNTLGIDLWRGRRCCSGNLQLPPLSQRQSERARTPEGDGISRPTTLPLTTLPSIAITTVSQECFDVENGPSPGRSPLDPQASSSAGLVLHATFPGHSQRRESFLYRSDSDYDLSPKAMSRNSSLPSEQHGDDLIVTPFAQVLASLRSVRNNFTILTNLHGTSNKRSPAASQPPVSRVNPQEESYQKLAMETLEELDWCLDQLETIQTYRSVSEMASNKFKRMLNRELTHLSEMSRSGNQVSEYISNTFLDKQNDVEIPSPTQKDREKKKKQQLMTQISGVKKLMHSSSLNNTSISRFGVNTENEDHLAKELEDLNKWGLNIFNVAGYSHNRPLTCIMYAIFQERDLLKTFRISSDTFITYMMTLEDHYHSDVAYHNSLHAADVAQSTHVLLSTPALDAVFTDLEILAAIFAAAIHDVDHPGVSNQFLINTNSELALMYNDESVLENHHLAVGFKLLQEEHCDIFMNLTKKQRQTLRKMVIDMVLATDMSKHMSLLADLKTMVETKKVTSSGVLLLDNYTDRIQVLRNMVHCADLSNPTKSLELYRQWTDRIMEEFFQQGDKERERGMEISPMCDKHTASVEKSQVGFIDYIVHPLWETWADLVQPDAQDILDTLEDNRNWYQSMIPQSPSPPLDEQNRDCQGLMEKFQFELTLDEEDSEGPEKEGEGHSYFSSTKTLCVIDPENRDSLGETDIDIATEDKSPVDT
Sequence of Cytochrome P450 1A2 (Homo sapiens) (P05177 whole entry, looked up): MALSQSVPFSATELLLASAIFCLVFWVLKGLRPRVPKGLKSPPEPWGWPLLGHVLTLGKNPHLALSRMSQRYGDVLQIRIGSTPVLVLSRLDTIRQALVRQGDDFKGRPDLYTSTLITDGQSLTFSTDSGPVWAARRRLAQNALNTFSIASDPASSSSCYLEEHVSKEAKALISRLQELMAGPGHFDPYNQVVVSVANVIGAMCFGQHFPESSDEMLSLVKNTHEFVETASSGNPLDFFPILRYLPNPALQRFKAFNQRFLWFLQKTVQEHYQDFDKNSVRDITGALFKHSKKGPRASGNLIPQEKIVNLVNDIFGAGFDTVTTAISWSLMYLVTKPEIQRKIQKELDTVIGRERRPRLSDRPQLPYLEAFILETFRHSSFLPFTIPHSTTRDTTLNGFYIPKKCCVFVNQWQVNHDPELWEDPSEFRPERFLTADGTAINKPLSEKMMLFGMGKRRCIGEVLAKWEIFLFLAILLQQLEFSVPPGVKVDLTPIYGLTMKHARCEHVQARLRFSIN
Sequence of Lysosomal acid glucosylceramidase (Homo sapiens) (P04062 whole entry, looked up): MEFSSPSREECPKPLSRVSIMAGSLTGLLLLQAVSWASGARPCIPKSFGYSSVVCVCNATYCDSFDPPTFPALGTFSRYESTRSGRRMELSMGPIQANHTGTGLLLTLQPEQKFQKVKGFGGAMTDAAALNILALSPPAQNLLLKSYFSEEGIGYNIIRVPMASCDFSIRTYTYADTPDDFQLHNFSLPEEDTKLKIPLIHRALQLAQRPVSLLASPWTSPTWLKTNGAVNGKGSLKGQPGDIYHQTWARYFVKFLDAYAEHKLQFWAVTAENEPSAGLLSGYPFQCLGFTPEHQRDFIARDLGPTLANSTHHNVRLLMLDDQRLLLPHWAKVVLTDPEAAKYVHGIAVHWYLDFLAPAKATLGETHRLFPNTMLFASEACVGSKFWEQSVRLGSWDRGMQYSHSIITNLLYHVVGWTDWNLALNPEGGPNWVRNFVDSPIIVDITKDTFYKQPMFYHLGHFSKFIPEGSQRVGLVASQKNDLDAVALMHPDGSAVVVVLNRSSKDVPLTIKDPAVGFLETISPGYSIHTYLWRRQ
Sequence of Dual specificity protein kinase CLK4 (Homo sapiens) (Q9HAZ1 whole entry, looked up): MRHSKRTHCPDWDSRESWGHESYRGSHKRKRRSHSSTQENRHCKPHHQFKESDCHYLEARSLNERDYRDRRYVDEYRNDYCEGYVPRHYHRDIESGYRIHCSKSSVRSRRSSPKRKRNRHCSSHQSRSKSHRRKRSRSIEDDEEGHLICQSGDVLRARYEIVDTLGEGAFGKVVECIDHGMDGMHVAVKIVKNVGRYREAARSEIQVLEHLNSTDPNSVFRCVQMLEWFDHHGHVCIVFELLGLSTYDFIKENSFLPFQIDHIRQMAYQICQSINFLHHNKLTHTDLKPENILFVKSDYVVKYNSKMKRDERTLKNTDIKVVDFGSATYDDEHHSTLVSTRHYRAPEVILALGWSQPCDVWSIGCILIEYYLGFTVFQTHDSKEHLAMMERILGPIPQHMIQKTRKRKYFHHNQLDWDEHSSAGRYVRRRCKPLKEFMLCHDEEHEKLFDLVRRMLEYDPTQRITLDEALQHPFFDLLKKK
Sequence of Cytochrome P450 3A4 (Homo sapiens) (P08684 whole entry, looked up): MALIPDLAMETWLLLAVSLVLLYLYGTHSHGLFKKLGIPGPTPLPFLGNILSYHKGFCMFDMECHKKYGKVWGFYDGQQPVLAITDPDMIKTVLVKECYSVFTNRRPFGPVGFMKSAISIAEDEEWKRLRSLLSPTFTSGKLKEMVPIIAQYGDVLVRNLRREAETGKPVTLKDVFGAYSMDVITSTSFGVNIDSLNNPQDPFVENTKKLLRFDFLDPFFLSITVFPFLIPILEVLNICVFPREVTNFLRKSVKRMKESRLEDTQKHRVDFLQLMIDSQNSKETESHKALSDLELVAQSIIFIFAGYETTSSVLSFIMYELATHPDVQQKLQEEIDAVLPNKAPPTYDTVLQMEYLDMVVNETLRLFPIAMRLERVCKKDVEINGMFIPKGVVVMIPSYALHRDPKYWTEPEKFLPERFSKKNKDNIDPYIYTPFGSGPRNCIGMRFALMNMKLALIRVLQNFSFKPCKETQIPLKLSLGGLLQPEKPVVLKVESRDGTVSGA
Sequence of Glucocorticoid receptor (Homo sapiens) (P04150 whole entry, looked up, the tested form may be a part): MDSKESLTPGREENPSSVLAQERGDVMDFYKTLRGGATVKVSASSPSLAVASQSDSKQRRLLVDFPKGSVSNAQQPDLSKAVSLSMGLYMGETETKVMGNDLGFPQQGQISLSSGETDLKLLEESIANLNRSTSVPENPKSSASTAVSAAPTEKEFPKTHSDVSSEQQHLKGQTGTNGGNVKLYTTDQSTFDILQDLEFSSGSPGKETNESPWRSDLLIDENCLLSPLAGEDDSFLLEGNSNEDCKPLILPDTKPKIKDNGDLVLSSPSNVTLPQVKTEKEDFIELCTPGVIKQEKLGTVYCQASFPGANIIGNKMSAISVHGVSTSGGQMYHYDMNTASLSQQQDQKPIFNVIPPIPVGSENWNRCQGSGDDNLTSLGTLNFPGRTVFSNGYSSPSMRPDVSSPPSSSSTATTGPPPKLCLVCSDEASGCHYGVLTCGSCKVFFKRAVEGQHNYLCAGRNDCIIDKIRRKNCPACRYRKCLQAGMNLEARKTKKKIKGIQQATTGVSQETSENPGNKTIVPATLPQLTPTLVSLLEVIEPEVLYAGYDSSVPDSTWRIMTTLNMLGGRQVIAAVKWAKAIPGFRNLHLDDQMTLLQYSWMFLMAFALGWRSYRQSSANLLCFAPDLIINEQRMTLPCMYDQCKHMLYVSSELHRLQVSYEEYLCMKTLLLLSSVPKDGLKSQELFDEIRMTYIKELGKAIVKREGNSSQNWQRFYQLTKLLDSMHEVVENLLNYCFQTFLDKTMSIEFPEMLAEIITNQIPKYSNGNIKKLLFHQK
Sequence of Ubiquitin carboxyl-terminal hydrolase 1 (Homo sapiens) (O94782 whole entry, looked up): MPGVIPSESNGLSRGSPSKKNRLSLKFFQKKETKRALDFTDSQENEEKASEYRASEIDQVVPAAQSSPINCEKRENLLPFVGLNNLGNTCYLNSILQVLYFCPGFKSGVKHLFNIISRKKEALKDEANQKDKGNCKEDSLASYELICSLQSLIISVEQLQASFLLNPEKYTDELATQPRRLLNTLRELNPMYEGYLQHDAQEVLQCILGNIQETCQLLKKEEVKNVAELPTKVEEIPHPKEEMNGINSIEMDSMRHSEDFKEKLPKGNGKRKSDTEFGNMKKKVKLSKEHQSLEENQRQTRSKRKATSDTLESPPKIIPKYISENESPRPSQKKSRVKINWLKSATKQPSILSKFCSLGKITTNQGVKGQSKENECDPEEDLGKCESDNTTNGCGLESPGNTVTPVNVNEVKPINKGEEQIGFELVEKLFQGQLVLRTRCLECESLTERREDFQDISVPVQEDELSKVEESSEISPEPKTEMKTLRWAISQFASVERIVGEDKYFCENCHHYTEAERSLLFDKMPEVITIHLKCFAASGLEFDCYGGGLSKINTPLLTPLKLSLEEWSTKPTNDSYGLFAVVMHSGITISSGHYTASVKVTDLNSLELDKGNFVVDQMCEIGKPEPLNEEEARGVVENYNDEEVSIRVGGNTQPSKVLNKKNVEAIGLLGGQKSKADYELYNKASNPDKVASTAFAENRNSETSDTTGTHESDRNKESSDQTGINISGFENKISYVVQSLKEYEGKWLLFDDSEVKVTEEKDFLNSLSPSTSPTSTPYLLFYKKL
Sequence of Cytochrome P450 2C19 (Homo sapiens) (P33261 whole entry, looked up): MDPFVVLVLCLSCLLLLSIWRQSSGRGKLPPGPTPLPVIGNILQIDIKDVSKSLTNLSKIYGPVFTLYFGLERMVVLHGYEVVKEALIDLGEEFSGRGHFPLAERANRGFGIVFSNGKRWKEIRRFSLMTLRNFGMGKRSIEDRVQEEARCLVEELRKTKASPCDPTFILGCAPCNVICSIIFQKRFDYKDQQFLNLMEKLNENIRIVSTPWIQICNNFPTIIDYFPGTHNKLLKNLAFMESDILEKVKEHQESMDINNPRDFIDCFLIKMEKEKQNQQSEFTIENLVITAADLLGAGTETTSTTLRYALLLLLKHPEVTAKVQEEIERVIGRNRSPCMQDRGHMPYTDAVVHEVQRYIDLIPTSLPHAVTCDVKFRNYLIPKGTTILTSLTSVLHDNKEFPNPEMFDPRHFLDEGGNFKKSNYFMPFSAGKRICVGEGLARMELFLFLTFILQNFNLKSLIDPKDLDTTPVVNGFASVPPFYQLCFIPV

## CN1CCN(c2ncc3nc(-c4ccccc4)c(=O)n(C)c3n2)CC1
[1]
  Potency: > 11.4 µM (inactive)
[2]
  activity change, negative = inhibition: 19.6% (inactive)
[3]
  Potency: 15.8 µM (active)
[4]
  activity change, negative = inhibition: 23.4% (inactive)
[5]
  activity, negative = inhibition: 20% (inactive)
[6]
  Potency: > 9.22 µM (inactive)
[7]
  Potency: > 46 µM (inactive)
[8]
  Potency: inactive
[9]
  Potency: inactive
[10]
  activity change, negative = inhibition: 4.64% (inactive)
[10]; [20]
  max response: 14.1%
[10]; [21]
  max response: 18.5%
[11]
  Potency: inactive
[12]
  Potency: inactive
[13]
  Potency: inactive
[14]
  Potency: inactive

## COc1cc(C)c(C(=O)Oc2cc(C)c(C(=O)O)c(O)c2C)c(OC)c1C
[15]
  Potency: inactive
[16]
  outcome: inactive
[10]
  activity change, negative = inhibition: 7.39% (inactive)
[10]; [20]
  max response: 9.06%
[10]; [21]
  max response: 19.2%

## O=C1C=CC2=C3c4cc(O)c(O)cc4CC3(O)COC2=C1O (stereo not given)
[17]
  Potency: 31.6 µM (active)
[15]
  Potency: inactive
[18]
  Potency: inactive
[16]
  outcome: inactive
[10]
  activity change, negative = inhibition: 6.15% (inactive)
[10]; [20]
  max response: 11.8%
[10]; [21]
  max response: 21%

## CN1CCN(c2ncc3nc(CCc4ccccc4)c(=O)n(C)c3n2)CC1
[1]
  Potency: > 11.4 µM (inactive)
[2]
  activity change, negative = inhibition: 14.9% (inactive)
[3]
  Potency: 12.6 µM (active)
[4]
  activity change, negative = inhibition: 1.74% (inactive)
[5]
  activity, negative = inhibition: -2.48% (inactive)
[6]
  Potency: > 9.22 µM (inactive)
[7]
  Potency: > 46 µM (inactive)
[8]
  Potency: inactive
[9]
  Potency: inactive
[17]
  Potency: inactive
[10]
  activity change, negative = inhibition: 3.14% (inactive)
[10]; [20]
  max response: 18.8%
[10]; [21]
  max response: 18.3%
[11]
  Potency: inactive
[12]
  Potency: inactive
[13]
  Potency: inactive
[14]
  Potency: inactive

## Nc1ncnc2c1ncn2[C@@H]1O[C@H](COP(=O)(O)OP(=O)(O)OP(=O)(O)OP(=O)(O)OC[C@@H]2O[C@H](n3cnc4c(N)ncnc43)[C@@H](O)[C@@H]2O)[C@H](O)[C@H]1O
[10]
  activity change, negative = inhibition: 1.69% (inactive)
[10]; [20]
  max response: 17%
[10]; [21]
  max response: 19.7%

## COc1cc2c3cc1Oc1c(OC)c(OC)cc4c1[C@@H](Cc1ccc(O)c(c1)Oc1ccc(cc1)C[C@@H]3N(C)CC2)N(C)CC4
[3]
  Potency: inactive
[6]
  Potency: > 46 µM (inactive)
[7]
  Potency: > 46 µM (inactive)
[8]
  Potency: inactive
[19]
  Potency: inactive
[10]
  activity change, negative = inhibition: 6.85% (inactive)
[10]; [20]
  max response: 20.8%
[10]; [21]
  max response: 29.4%

## CCC(=O)OC1CCC2C3CCc4cc(O)ccc4C3CC[C@]12C (stereo not given in full)
[18]
  Potency: inactive
[16]
  outcome: inactive
[10]
  activity change, negative = inhibition: 3.26% (inactive)
[10]; [20]
  max response: 9.46%
[10]; [21]
  max response: 15.5%

## C[C@@H](Oc1ccc(Oc2cnc3ccc(Cl)cc3n2)cc1)C(=O)O
[10]
  activity change, negative = inhibition: -0.184% (inactive)
[10]; [20]
  max response: -7.54%
[10]; [21]
  max response: -6.55%

## COc1ccc(-c2nc3cnc(N4CCN(C)CC4)nc3n(C)c2=O)cc1
[1]
  Potency: > 11.4 µM (inactive)
[2]
  activity change, negative = inhibition: 14.5% (inactive)
[3]
  Potency: 25.1 µM (active)
[4]
  activity change, negative = inhibition: 27.7% (inactive)
[5]
  activity, negative = inhibition: 26.5% (inactive)
[6]
  Potency: > 9.22 µM (inactive)
[7]
  Potency: > 46 µM (inactive)
[8]
  Potency: inactive
[9]
  Potency: inactive
[10]
  activity change, negative = inhibition: 1.83% (inactive)
[10]; [20]
  max response: 6.37%
[10]; [21]
  max response: 3.68%
[11]
  Potency: inactive
[12]
  Potency: inactive
[13]
  Potency: inactive
[14]
  Potency: inactive

From PubChem BioAssay (NCATS)
